Measured values reported in PubChem BioAssay AID1159580 (chemical genetic matrix, 2015).
Out of some 5,500 compounds screened, about 2,000 (36%) were called active. Another 18% or so got no clear call; they are omitted. Cut-off read from the data, not from the text of the source: active = normalized growth mostly below about 0.91 (no sharp cut-off); inconclusive = no clear call, values can overlap the other calls; inactive = mostly above about 0.92. The list shows a part of the results.

Assay: chemical genetic growth profiling, strain panel (AID 1159580);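 note: tested at 20 µM; growth read once vehicle control cultures reached saturation at 30 °C; 1 = growth at the plate median or of vehicle wells; lower values mean less growth of the strain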
Details: growth OD

Measured: normalized growth

Clc1ccc(C(OCCN2CCCCC2)c2ccccc2)cc1 (centres undefined)
inactive: S. cerevisiae deletion strains, locus YJR043C, strain POL32, active compounds read low 1.02 | S. cerevisiae deletion strains, locus YJR075W, strain HOC1, active compounds read low 0.948 | S. cerevisiae deletion strains, locus YKL009W, strain mrt4, active compounds read low 0.996 | S. cerevisiae deletion strains, locus YKL068W, active compounds read low 1 | S. cerevisiae deletion strains, locus YKL085W, strain MDH1 (second series), active compounds read low 0.997 | S. cerevisiae deletion strains, locus YKL085W, strain MDH1, active compounds read low 0.997 | S. cerevisiae deletion strains, locus YKL160W, strain elf1, active compounds read low 1.02 | S. cerevisiae deletion strains, locus YKL190W, strain CNB1, active compounds read low 1.01 | S. cerevisiae deletion strains, locus YKR001C, strain vps1, active compounds read low 0.994 | S. cerevisiae deletion strains, locus YKR026C, strain gcn3, active compounds read low 1.02 | S. cerevisiae deletion strains, locus YKR091W, strain srl3, active compounds read low 1.02 | S. cerevisiae deletion strains, locus YLL001W, strain dnm1, active compounds read low 1.02 | S. cerevisiae deletion strains, locus YLL026W, active compounds read low 1.02 | S. cerevisiae deletion strains, locus YLL041C, strain sdh2, active compounds read low 1.01 | S. cerevisiae deletion strains, locus YLR027C, strain aat2, active compounds read low 1.02 | S. cerevisiae deletion strains, locus YLR039C, strain RIC1, active compounds read low 1.26 | S. cerevisiae deletion strains, locus YLR058C, strain SHM2, active compounds read low 1 | S. cerevisiae deletion strains, locus YLR102C, strain apc9, active compounds read low 0.999 | S. cerevisiae deletion strains, locus YLR221C, strain rsa3, active compounds read low 1.01 | S. cerevisiae deletion strains, locus YLR258W, strain gsy2, active compounds read low 1.02 | S. cerevisiae deletion strains, locus YLR262C, strain YPT6 (second series), active compounds read low 1.07 | S. cerevisiae deletion strains, locus YLR262C, strain YPT6, active compounds read low 1.27 | S. cerevisiae deletion strains, locus YLR268W, strain sec22, active compounds read low 0.96 | S. cerevisiae deletion strains, locus YLR320W, strain mms22, active compounds read low 1.01 | S. cerevisiae deletion strains, locus YLR330W, strain CHS5, active compounds read low 1.01 | S. cerevisiae deletion strains, locus YLR342W, strain FKS1 (second series), active compounds read low 0.907 | S. cerevisiae deletion strains, locus YLR342W, strain FKS1, active compounds read low 1.04 | S. cerevisiae deletion strains, locus YLR357W, strain rsc2, active compounds read low 1.02 | S. cerevisiae deletion strains, locus YLR370C, strain arc18, active compounds read low 1 | S. cerevisiae deletion strains, locus YLR371W, strain rom2, active compounds read low 1.01 | S. cerevisiae deletion strains, locus YLR384C, strain iki3, active compounds read low 1.01 | S. cerevisiae deletion strains, locus YLR418C, strain cdc73, active compounds read low 0.852 | S. cerevisiae deletion strains, locus YML016C, strain PPZ1, active compounds read low 0.999 | S. cerevisiae deletion strains, locus YML032C, strain rad52, active compounds read low 0.979 | S. cerevisiae deletion strains, locus YML120C, strain ndi1, active compounds read low 1.01 | S. cerevisiae deletion strains, locus YML124C, strain tub3, active compounds read low 1.01 | S. cerevisiae deletion strains, locus YMR058W, strain fet3, active compounds read low 1.02 | S. cerevisiae deletion strains, locus YMR078C, strain ctf18, active compounds read low 1 | S. cerevisiae deletion strains, locus YMR125W, strain sto1, active compounds read low 1.03 | S. cerevisiae deletion strains, locus YMR129W, active compounds read low 1.03 | S. cerevisiae deletion strains, locus YMR205C, strain PFK2, active compounds read low 1.01 | S. cerevisiae deletion strains, locus YMR223W, strain ubp8, active compounds read low 0.987 | S. cerevisiae deletion strains, locus YMR231W, strain pep5, active compounds read low 1.02 | S. cerevisiae deletion strains, locus YMR263W, strain SAP30, active compounds read low 0.977 | S. cerevisiae deletion strains, locus YMR307W, strain GAS1, active compounds read low 1.12 | S. cerevisiae deletion strains, locus YNL067W, strain RPL9B, active compounds read low 0.98 | S. cerevisiae deletion strains, locus YNL071W, strain lat1, active compounds read low 1.02 | S. cerevisiae deletion strains, locus YNL128W, strain TEP1, active compounds read low 0.955 | S. cerevisiae deletion strains, locus YNL153C, strain GIM3, active compounds read low 0.971 | S. cerevisiae deletion strains, locus YNL209W, strain ssb2, active compounds read low 1.03 | S. cerevisiae deletion strains, locus YNL233W, strain BNI4, active compounds read low 0.986 | S. cerevisiae deletion strains, locus YNL248C, strain rpa49, active compounds read low 1.03 | S. cerevisiae deletion strains, locus YNL250W, strain rad50, active compounds read low 0.991 | S. cerevisiae deletion strains, locus YNL271C, strain bni1, active compounds read low 0.997 | S. cerevisiae deletion strains, locus YNL298W, strain CLA4, active compounds read low 1 | S. cerevisiae deletion strains, locus YNL307C, strain MCK1, active compounds read low 0.992 | S. cerevisiae deletion strains, locus YNL322C, strain KRE1 (second series), active compounds read low 1.03 | S. cerevisiae deletion strains, locus YNL322C, strain KRE1, active compounds read low 1.01 | S. cerevisiae deletion strains, locus YNR049C, strain mso1, active compounds read low 0.999 | S. cerevisiae deletion strains, locus YNR052C, strain pop2, active compounds read low 0.965 | S. cerevisiae deletion strains, locus YOL006C, strain TOP1, active compounds read low 0.592 | S. cerevisiae deletion strains, locus YOL012C, strain htz1 0.731 | S. cerevisiae deletion strains, locus YOL147C, strain pex11, active compounds read low 0.997 | S. cerevisiae deletion strains, locus YOR001W, strain rrp6, active compounds read low 1.02 | S. cerevisiae deletion strains, locus YOR061W, strain CKA2, active compounds read low 1 | S. cerevisiae deletion strains, locus YOR069W, strain VPS5, active compounds read low 0.997 | S. cerevisiae deletion strains, locus YOR070C, strain gyp1, active compounds read low 1.03 | S. cerevisiae deletion strains, locus YOR080W, strain dia2, active compounds read low 1.02 | S. cerevisiae deletion strains, locus YOR083W, strain WHI5, active compounds read low 1.02 | S. cerevisiae deletion strains, locus YOR106W, strain vam3, active compounds read low 1.01 | S. cerevisiae deletion strains, locus YOR136W, strain idh2, active compounds read low 1 | S. cerevisiae deletion strains, locus YOR144C, strain elg1, active compounds read low 1 | S. cerevisiae deletion strains, locus YOR184W, strain ser1, active compounds read low 1.04 | S. cerevisiae deletion strains, locus YOR265W, strain rbl2, active compounds read low 1.01 | S. cerevisiae deletion strains, locus YOR270C, strain vph1, active compounds read low 0.797 | S. cerevisiae deletion strains, locus YOR290C, strain snf2, active compounds read low 1.01 | S. cerevisiae deletion strains, locus YOR316C, strain cot1, active compounds read low 1 | S. cerevisiae deletion strains, locus YPL051W, strain arl3, active compounds read low 1.01 | S. cerevisiae deletion strains, locus YPL055C, strain LGE1, active compounds read low 0.958 | S. cerevisiae deletion strains, locus YPL078C, strain atp4, active compounds read low 1.02 | S. cerevisiae deletion strains, locus YPL106C, strain sse1, active compounds read low 1.02 | S. cerevisiae deletion strains, locus YPL240C, strain hsp82, active compounds read low 1.01 | S. cerevisiae deletion strains, locus YPL241C, strain CIN2, active compounds read low 1 | S. cerevisiae deletion strains, locus YPR119W, strain clb2, active compounds read low 1 | S. cerevisiae deletion strains, locus YPR141C, strain kar3, active compounds read low 0.993 | S. cerevisiae deletion strains, locus YPR163C, strain tif3, active compounds read low 0.981 | S. cerevisiae deletion strains, locus YPR167C, strain met16, active compounds read low 1 | S. cerevisiae deletion strains, strain wtn01, active compounds read low 0.974 | S. cerevisiae strains, strain wild type, active compounds read low 0.988
